Experimental data as given in PubChem BioAssay AID624331 (National Center for Advancing Translational Sciences (NCATS), 2012).
Inconclusive results are not listed. Values without a mark were called inactive. Activity calls are given as the source filed them. Calls come from the whole dose curve; as a rule, active = well fitted activation curve with a large enough effect; inconclusive = small, poorly fitted or top-dose-only effect; inactive = no such curve, though single readings can be large or run the other way.
Potency is the fitted concentration of half-maximal effect.

Experiment: qHTS assay for re-activators of p53 using a Luc reporter: Hit Validation with no p53 Expressed; for activity change, positive = activation: 0% is about no effect
Conditions: p53-null cells, luciferase reporter counter-screen; series mostly up to 46.1 µM; activity change, positive = activation: at the top concentration
Outline: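 Without p53 expression, cells (1000/well, Opti-MEM + 10% FBS) were exposed 24 h at 37 deg C to compounds in a 1:5 series from 10 mM stock (top 46.1 µM in well). Luminescent signal read 10 min after Amplite addition; actives flag unspecific activation.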
In the case of `Cc1cc(C)nc(CC(N)=O)n1`, the “activity change, positive = activation” value was 10.8%.
In the case of `O=C(NC(=S)Nc1nc2ccccc2s1)c1ccco1`, the “activity change, positive = activation” value was -0.197%.
In the case of `CCS(=O)(=O)NCCc1csc(-c2ccccc2)n1`, the “activity change, positive = activation” value was -21.3%.
For `Cc1c(C(=O)N(C)c2ccccc2Cl)cnn1-c1ccccc1`, the “activity change, positive = activation” value was -31.1%.
With `O=C(CC1CCCCC1)NCc1ccc(Cl)cc1` the “activity change, positive = activation” value was 0.113%.
For `c1ccc(-c2cc3cc4c(cc3cn2)OCO4)cc1`, the “activity change, positive = activation” value was 67.8%.
For `COc1ccccc1-c1cc(C(=O)Nc2cc(C)on2)no1`, the “activity change, positive = activation” value was -34.2%.
With `O=C(N/N=C/C1C(c2ccccc2)C1(Cl)Cl)c1cccc(Cl)c1` (stereo not given) the “activity change, positive = activation” value was -39.2%.
With `CC1=CN2C(=N)/C(=C/c3ccc(C)o3)C(=O)N=C2S1` the “activity change, positive = activation” value was -17.3%.
For `CCOC(=O)c1csc(Nc2nc3ccc(F)cc3s2)n1`, the “activity change, positive = activation” value was 16.4%.
In the case of `O=C(CCN1C(=O)/C(=C/c2ccccc2Cl)SC1=S)N1CCOCC1`, the “activity change, positive = activation” value was -4.6%.
For `COc1cc(C2NC(=S)NC(O)(C(F)(F)F)C2C(=O)c2cccs2)cc(OC)c1O` (stereo not given), the “activity change, positive = activation” value was 5.29%.
With `Cc1ccc2nc(NC(=O)c3ccc(Cl)s3)sc2c1` the “activity change, positive = activation” value was 12.4%.
For `COc1ccc2c(c1)Cc1sc(NC(C)=O)nc1-2`, the “activity change, positive = activation” value was 29.1%.
With `COc1ccc(-n2c(C)cc(C(=O)COc3ccc(C)nc3[N+](=O)[O-])c2C)cc1` the “activity change, positive = activation” value was -28.6%.
In the case of `Cc1ccc(/C=N/NC(=O)c2cccs2)s1`, the “activity change, positive = activation” value was 33.2%.
With `Cc1cccc(-n2nc([N+](=O)[O-])c(=NC3CCN(Cc4ccccc4)CC3)n2O)c1` the “activity change, positive = activation” value was -29.7%.
For `CC(=O)N/C(=C/c1ccc2c(c1)OCO2)C(=O)Nc1ccccc1`, the “activity change, positive = activation” value was -13.1%.
With `Cc1ccc(NC(=O)C2CCCO2)cc1[N+](=O)[O-]` (stereo not given) the “activity change, positive = activation” value was -2.44%.
With `CCN(CC)CCn1c(SCC(=O)Nc2ccc3c(c2)CCC3)nc2ccccc2c1=O` the Potency was 8.2 µM (active).
